# Measured values: PubChem BioAssay
# Active and inactive are the calls of the source.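 Rule for the calls: active = viability loss from added drug above about 55%, and viability with drug at most 40%, in both replicates (limit read from the data, passing the limit was not always enough); inconclusive = both conditions met in only one replicate; inactive = neither replicate meets both conditions.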
# Assay: MRP1 drug-resistance reversers in H69AR cells – cell-based, doxorubicin co-treatment, pilot screen (AID 601)
# Settings: H69AR cells + 2 uM doxorubicin, CellTiter-Glo, 72 h; at 10 µM; stronger effect = higher value
row,SMILES,differential viability (reversal)
1,Cc1cccc(NCc2ccccc2O)c1,5.33% (inactive)
2,CCCCC(CC)Cn1c2nc3ccccc3nc2c2c(=N)oc(C)nc21 (configuration not stated),-0.33% (inactive)
3,O=C(Sc1nnnn1C1CCCCC1)c1cccs1,6.21% (inactive)
4,Cc1cc(=O)[nH]c2c1cnn2Cc1ccccc1,5.01% (inactive)
5,O=C(CN1CCOCC1)Nc1cccc(C(=O)Nc2cccc(C(F)(F)F)c2)c1,8.35% (inactive)
6,CCOC(=O)CS(=O)(=O)c1nc(-c2ccccc2)cc(C(F)(F)F)n1,0.47% (inactive)
7,CCn1c(Cc2ccccc2)nnc1SCC(=O)Nc1nc2ccccc2s1,4.48% (inactive)
8,CCOc1ccccc1N(CC(=O)N1CCOCC1)S(=O)(=O)c1ccccc1,1.18% (inactive)
9,O=C(Nc1ccc(Cl)cc1)N1CCSCC1,17% (inactive)
10,CC(=O)c1cccc(NS(=O)(=O)c2ccc3c(c2)oc(=O)n3C)c1,8.94% (inactive)
11,O=C1c2ccccc2C(=O)N1CCCCN1CCN(CCCCN2C(=O)c3ccccc3C2=O)CC1,12.7% (inactive)
12,CCCC1CCC(C(=O)Nn2c(C)nc3ccccc3c2=O)CC1 (configuration not stated),14.9% (inactive)
13,Cc1cnn(C(=S)NCc2ccco2)c1,-5.57% (inactive)
14,Cc1ccccc1CN1CCN(CC(=O)NCc2ccco2)C1=O,-0.72% (inactive)
15,CC1(C)C2CCC1(CS(=O)(=O)NCc1ccc(C(=O)O)cc1)C(=O)C2 (configuration not stated),23.7% (inactive)
16,Cc1cccc2cc(C#N)c(SCCN3CCCCC3)nc12,-10% (inactive)
17,CC1(C)CC(=O)c2c(O)cc(O)cc2O1,15.4% (inactive)
18,Cc1nc(C)c(C(=O)C2=C(O)C(=O)N(CCN3CCOCC3)C2c2ccco2)s1 (configuration not stated),-3.34% (inactive)
19,Cc1cc(C(F)(F)F)nc(SCC(=O)NC2=NC(=O)C(C)S2)n1 (configuration not stated),16.8% (inactive)
20,CN(c1cccc(NC(=O)COc2ccccc2)c1)S(C)(=O)=O,-3.07% (inactive)
21,Cc1noc(C)c1COc1cccc(C(=O)Oc2ccc3c(c2)OCO3)c1,-5.05% (inactive)
22,COc1ccc(N(CC(=O)Nc2ccccc2SC)S(C)(=O)=O)cc1OC,7.5% (inactive)
23,Cc1cc(C)n(S(=O)(=O)c2cc(C(=O)O)c(Cl)cc2Cl)n1,-10.2% (inactive)

# Same assay, conditions: H69AR cells + 2 uM doxorubicin, CellTiter-Glo, 72 h; measured here: viability with 2 uM doxorubicin; at 10 µM; stronger effect = lower value
row,SMILES,viability [%]
1,CC1(C)NC(=O)N(CN2C(=O)NC(C)(C)C2=O)C1=O,90.8
2,Cc1ccccc1NC(=O)C1CCC(C)(C(=O)O)C1(C)C (configuration not stated),98.8
3,CC(C)[C@H](NC(=O)OC(C)(C)C)c1nnc(S(=O)(=O)Cc2c(F)cccc2Cl)o1,1.58
4,CSC1CCCCC1(O)CSc1nc2c(cc1C#N)CCCC2 (configuration not stated),95.2
5,Cc1cccc(NC(=O)CCn2ccnc2C)c1,88.4
6,CCCSc1nnc(-c2ccccc2NC(=O)CC)c(=O)[nH]1,88.1
7,Cc1ccc(S(=O)(=O)N2CCCC2C(=O)OCc2ccco2)cc1 (configuration not stated),76.8
8,Cc1ccc(C2C(C#N)=C(N)Oc3cc4c(cc32)OCO4)cc1 (configuration not stated),54.4
9,CCNc1oc(COc2ccccc2F)nc1C#N,77.4
10,CC(C)Cc1nnc(NC(=O)CCC(=O)N2CCOCC2)s1,95.9
11,Cc1cccc(OCC(=O)Nc2ccccc2N2CCN(C(=O)C(C)C)CC2)c1C,86
12,CC1(C)NC(=O)N(CCOc2cccc(Cl)c2Cl)C1=O,87.5
13,Cn1c(=O)[nH]c(=O)c2c1nc(NC1CCCCC1)n2CC(=O)NC1CCCCC1,80.1
14,COc1ccc(Nc2ncc3c(n2)CC(c2ccc(OC)cc2)CC3=O)cc1 (configuration not stated),93.6
15,COc1ccc(OC)c(Nc2ncnc3c2cnn3-c2ccccc2)c1,88.5
16,O=C(c1ccc(-c2ccccc2)cc1)N1CCC(C(=O)N2CCCC2)CC1,91.4
17,Cc1cccc(NCc2ccccc2O)c1,89.2
18,CCCCC(CC)Cn1c2nc3ccccc3nc2c2c(=N)oc(C)nc21 (configuration not stated),2.24
19,O=C(Sc1nnnn1C1CCCCC1)c1cccs1,92.5
20,Cc1cc(=O)[nH]c2c1cnn2Cc1ccccc1,93.9

row,SMILES,viability [%]
1,O=C(CN1CCOCC1)Nc1cccc(C(=O)Nc2cccc(C(F)(F)F)c2)c1,92.4
2,CCOC(=O)CS(=O)(=O)c1nc(-c2ccccc2)cc(C(F)(F)F)n1,1.14
3,CCn1c(Cc2ccccc2)nnc1SCC(=O)Nc1nc2ccccc2s1,99.9
4,CCOc1ccccc1N(CC(=O)N1CCOCC1)S(=O)(=O)c1ccccc1,97.8
5,O=C(Nc1ccc(Cl)cc1)N1CCSCC1,89.6
6,CC(=O)c1cccc(NS(=O)(=O)c2ccc3c(c2)oc(=O)n3C)c1,96.7
7,O=C1c2ccccc2C(=O)N1CCCCN1CCN(CCCCN2C(=O)c3ccccc3C2=O)CC1,84.8
8,CCCC1CCC(C(=O)Nn2c(C)nc3ccccc3c2=O)CC1 (configuration not stated),83.3
9,Cc1cnn(C(=S)NCc2ccco2)c1,90.1
10,Cc1ccccc1CN1CCN(CC(=O)NCc2ccco2)C1=O,83.7
11,CC1(C)C2CCC1(CS(=O)(=O)NCc1ccc(C(=O)O)cc1)C(=O)C2 (configuration not stated),84.2
12,Cc1cccc2cc(C#N)c(SCCN3CCCCC3)nc12,78.2
13,CC1(C)CC(=O)c2c(O)cc(O)cc2O1,84.3
14,Cc1nc(C)c(C(=O)C2=C(O)C(=O)N(CCN3CCOCC3)C2c2ccco2)s1 (configuration not stated),89.7
15,Cc1cc(C(F)(F)F)nc(SCC(=O)NC2=NC(=O)C(C)S2)n1 (configuration not stated),83.6
16,CN(c1cccc(NC(=O)COc2ccccc2)c1)S(C)(=O)=O,99
17,Cc1noc(C)c1COc1cccc(C(=O)Oc2ccc3c(c2)OCO3)c1,84.5
18,COc1ccc(N(CC(=O)Nc2ccccc2SC)S(C)(=O)=O)cc1OC,90.7
19,Cc1cc(C)n(S(=O)(=O)c2cc(C(=O)O)c(Cl)cc2Cl)n1,92.8
